Pf growth 48h = Primary qHTS for delayed death inhibitors of the malarial parasite plastid, 48 hour incubation; P. falciparum luciferase growth in erythrocytes, 48 h; Potency, µM (titrated, usually from 28.7 µM), inactives show at the top dose activity change, negative = inhibition, usual class: inhibitors; 310,000 compounds, 5.9% hits; AID 504832, 2011; further: on the % scale 0 is the no-effect control and ±100 the full control effect
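In quantitative HTS format, infected erythrocytes bearing luciferase-reporter parasites were treated for a single generation at 37 C. Luminescence after adding detection reagent served as the growth measure.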
Pf growth 96h = Primary qHTS for delayed death inhibitors of the malarial parasite plastid, 96 hour incubation; Potency, µM (highest dose often 28.7 µM), for the others: at the top dose activity change, negative = inhibition, actives largely listed as inhibitors; P. falciparum luciferase reporter growth, 96 h; 320,000 compounds, 6.9% hits; further: on the % scale 0 is the no-effect control and ±100 the full control effect
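Delayed-death screen, second-generation endpoint: infected erythrocytes, 2% hematocrit, 0.05% parasitemia final; 96 hours at 37 C, 5% CO2; luciferase detection reagent; luminescence decrease equals reduced growth.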
AMA1-RON2 inh = qHTS for Inhibitors of AMA1-RON; Towards Development of Antimalarial Drug Lead: Primary Screen; AID 720542, 2013; 360,000 compounds, 0.2% hits; AlphaScreen AMA1-biotinylated RON2 peptide binding; Potency, µM (top dose mostly 58.2 µM), without a hit: at the highest dose activity change, negative = inhibition, most hits filed as inhibitors; Plasmodium falciparum AMA1 (3D7) - RON2 peptide interaction;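 further: 0% = vehicle wells and -100% = peptide control; nearly all actives have a fitted effect of over 45% in size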
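AMA1 (3D7) with his tag at 25 nM final met compounds first, then biotinylated RON2 peptide at 25 nM; detection used donor plus acceptor beads, 10 µg/mL apiece, read by AlphaScreen after 30 min at room temperature.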
Sm TGR inh = qHTS Assay for the Inhibitors of Schistosoma Mansoni Peroxiredoxins; Schistosoma mansoni thioredoxin glutathione reductase (TGR), Q962Y6; 360,000 compounds, 3% hits; Potency, µM (highest dose often 114 µM), for the others: at the top dose activity change, negative = inhibition, most hits filed as inhibitors; purified TGR, DTNB reduction, TNB absorbance 405 nm; further: on the % scale 0 is the no-effect control and ±100 the full control effect; nearly all actives have a fitted effect of over 60% in size
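Kinetic colorimetric format: TGR-catalysed, NADPH-driven DTNB reduction monitored via TNB absorbance. Enzyme dispensed at 20 nM; compound exposure 15 min at room temperature before reaction start.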
NS1 inh = qHTS Assay for Inhibitors of Influenza NS1 Protein Function | Potency, µM (highest dose often 46.1 µM), for inactives: at the highest dose activity, positive = more growth | 270,000 compounds, 0.4% hits | AID 2326, 2010; calls by dose curve; further: actives are rising curves; nearly all actives have a fitted effect of over 50% in size
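In this qHTS, NS1 from influenza A is expressed in budding yeast, where it slows growth. Cells are switched from glucose to 2% galactose medium (pH 6.0, -URA), treated with compound, and growth recovery is read at OD600.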
Numbers without * were called inactive; ? = inconclusive; . = no result given; [ ] = dose if it differs, or a comment. In the library only some 11% were active in any assay of this set; here they are far more common. Unless noted, the call rests on the fitted dose curve; in most records, active means well fitted curve in the direction sought with a large enough effect; inconclusive means small, poorly fitted or top-dose-only effect, or another doubt; inactive means no such curve, though single readings can be large; an effect the other way counts as inactive or inconclusive. Potency means the concentration at half of the fitted maximal effect.

SMILES	Pf growth 48h	Pf growth 96h	AMA1-RON2 inh	Sm TGR inh	NS1 inh
Cc1cccc2cc(CN(Cc3ccco3)C(c3nnnn3CCc3ccccc3)C(C)C)c(=O)[nH]c12 (centres undefined)	1.9µM*	-13%	-3%	-35%	13%
CCCCN1/C(=C/c2ccc3ccccc3[n+]2CC)Sc2ccccc21	2.9µM*	24%	-6%	.	-62%
Cn1c(=O)c(C(=O)CN2CCc3ccccc32)c(N)n(Cc2ccccc2)c1=O	12µM*	8.3µM*	-6%	3%	23%
O=C(COC(=O)[C@@H]1CCCN1S(=O)(=O)c1ccccc1F)NCc1ccc2c(c1)OCO2	-4%	22%	8%	-6%	.
COc1ccc(-c2nnc3ccc(SCC(=O)N4CCOCC4)nn23)cc1	24%	34%	16%	-5%	?
CCN(CC)S(=O)(=O)c1ccc2nc(NC(=O)c3ccc(Br)o3)sc2c1	.	.	.	-12%	.
N=c1c2c(n(Cc3ccccc3)c3c1CCC3)CCC2	0.41µM*	0.13µM*	4%	0%	-2%
COc1ccc(C(=O)N/C(=C\c2ccco2)C(=O)NCCCn2ccnc2)cc1	14%	30%	-1%	-14%	-2%
O=c1c2c3c(sc2ncn1Cc1ccc(F)cc1)CCC3	.	?	6%	-9%	-5%
CCOc1ccc(NC(=O)CC(C)O)cc1 (centres undefined)	-1%	4%	.	.	.
COc1cc(O)c(C(CCN2CCCC(C)C2)c2ccc(N(C)C)cc2)c(OC)c1 (centres undefined)	0.74µM*	0.47µM*	?	-21%	-10%
Nc1nnc2c(n1)CCCC2	-14%	49%	45%	32µM*	5%
CC(c1nnnn1C1CCCCC1)N(Cc1ccccc1)Cc1cccnc1 (centres undefined)	10µM*	11%	1%	-6%	-44%
CN1CCN(c2nc(-c3ccccc3)c3cc(Cl)ccc3n2)CC1	?	5%	-8%	7%	-9%
O=C(Nc1ccc(F)cc1)C1CCC(CNc2c(N3CCCCC3)c(=O)c2=O)CC1 (centres undefined)	12µM*	?	5%	11%	6%
Cc1cc(O)c2c(c1)C(=O)C13C(=C2O)C(=O)[C@H]2[C@@H](O)[C@@H]1[C@H]1[C@H](O)[C@@H]3C(=O)C3=C(O)c4c(O)cc(C)cc4C(=O)C312 (some centres undefined)	4.1µM*	3.3µM*	75%	?	.
Cc1ccc(C)c(N2CCN(CCCNC(=O)Cn3c(-c4cccs4)cc4ccccc43)CC2)c1	.	.	.	-1%	.
CN1CCN(C(=O)C2CCC(CNS(=O)(=O)c3cccc4cccnc34)CC2)CC1 (centres undefined)	.	?	2%	-1%	3%
CCOc1ccccc1C(=O)Nc1ccc(C(=O)c2ccccc2)cc1	0%	-22%	9%	4.5µM*	13%
COc1cc2c(cc1OC)C(COc1ccccc1OC)N(C(=O)CC(C)C)CC2 (centres undefined)	.	.	.	-5%	.
CCc1ccc(-n2c(=O)c3c4c(sc3n(Cc3ccc(F)cc3)c2=O)CCCC4)cc1	.	.	.	0%	.
N#CCC(=O)Nc1ccc(C(=O)OCC(=O)NCCCc2ccccc2)cc1	-79%	1.2µM*	5%	11%	-2%
Cc1cccc(/C=N/NC(=O)c2ccccc2OCc2cccc(Br)c2)n1	15µM*	?	29%	2%	-20%
CCn1cc(/C=N\NC(=O)c2ccc(F)cc2)cn1	20%	42%	64%	1%	-4%
CCc1ccc2nc(SCC(=O)Nc3ccccc3N3CCOCC3)c(C#N)cc2c1	9.3µM*	-54%	-9%	-2%	-42%
SMILES	Pf growth 48h	Pf growth 96h	AMA1-RON2 inh	Sm TGR inh	NS1 inh
COc1cccc(C(=O)N2CCC[C@H]2C(=O)N2CCC[C@H]2C(=O)NCc2ccncc2)c1	.	.	5%	.	.
Cc1cccnc1C(NC(=O)C1CCN(Cc2cn(C)c3ccccc23)CC1)c1ccc(Cl)cc1 (centres undefined)	.	.	-14%	.	.
CCCCNC(=S)Nc1ccc2nc(N3CCN(CC)CC3)cc(C)c2c1	-3%[0.00184 µM]	?	-3%	-33%	-6%
COc1ccc(NC(=O)c2ccc3nc(C)c(N(C)C(=O)CCc4ccccc4)n3c2)cc1OC	.	.	0%	.	.
CC(C)N(C)S(=O)(=O)c1ccc(NC(=O)CSC(=S)N2CCCC2)cc1	?	?	0%	6%	.
CCc1ccc(C(=O)C(C)CN2CCCCC2)cc1 (centres undefined)	-6%	1.5µM*	.	.	.
Cc1ccccc1C(=O)N1CCC(c2nc3ccccc3s2)CC1	.	.	.	6%	.
Cc1ccc(C)c(NC(=O)CCC(=O)NN=C2CCCC2)c1	4%	-14%	104%	-10%	8%
CCOC(=O)C1CCCN(C(=O)c2ccccc2OC(F)(F)F)CC1 (centres undefined)	.	.	0%	.	.
NC(=O)C1CCN(c2nc(-c3ccccc3)cs2)CC1	16%	?	.	.	.
BrC(=C\c1ccccc1)/C=N/Nc1nc(N2CCOCC2)nc(N2CCOCC2)n1	7.4µM*	?	-3%	?	-9%
O=C1c2ccccc2C(=O)N1CC#CCN1CCN(C(c2ccccc2)c2ccccc2)CC1	1%	.	-12%	50µM*	?
CC1CCN(S(=O)(=O)c2nnc(NC(=O)COc3ccccc3)s2)CC1	7%	?	-14%	3%	-4%
CCCn1c(N)c(C(c2ccc(OC)cc2)N2CCN(c3ccccc3)CC2)c(=O)[nH]c1=O (centres undefined)	.	?	2%	2µM*	7%
CCc1nn(CCCC(=O)NCc2ccccc2Br)c(=O)c2cc3occc3n12	-16%	3%	26%	3%	3%
COc1ccc(C2C(C(=O)/C=C/c3ccco3)=C(O)C(=O)N2CCN2CCOCC2)cc1 (centres undefined)	?	-15%	-9%	14µM*	.
C=C(C)[C@@H]1CC=C(CN2CCC(N3CCC(C(=O)N4CCCC4)CC3)CC2)CC1	7.4µM*	2%	-9%	-17%	-6%
Cc1ccc(NC(=O)Nc2cccnc2)cc1NC(=O)Nc1cccnc1	9.3µM*	?	-8%	5%	1%
COc1ccc(NC(=O)CCN2CCCC(C)C2)cc1 (centres undefined)	11%	.	-15%	89µM*	4%
O=C(CC(=O)Nc1ccccc1C(F)(F)F)Nc1ccccc1C(F)(F)F	1%	33%	11%	0%	-1%
COc1ccc(NC(=O)CSc2nnc(Cc3ccc(C)cc3)c(=O)n2N)cc1OC	-2%	0%	18%	-1%	.
COCCCNC(=O)CCCN1C(=O)CCn2nc(-c3cccn3C)cc21	.	.	.	4%	.
